HT1080 IDH1KD tx – qHTS for induction of synthetic lethality in tumor cells producing 2HG: qHTS for the HT-1080-IDH1KD cell line | Potency, µM (doses to about 46.1 µM), without a hit: at the highest dose activity, negative = toxicity, usual class: cytotoxic | HT-1080 IDH1 knockdown viability, ATP luminescence, 48 h | AID 686971, 2013 | 360,000 tested, 2% active;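 further: potency means the concentration at half of the fitted maximal effect; 0% = DMSO wells and -100% = cell-free medium wells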
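HT-1080-IDH1KD cells (IDH1 knocked down), 750/well in RPMI with 5% FBS, treated with compound 48 h at 37 degrees C. Viability by CellTiter-Glo luminescence, normalised to DMSO and no-cell wells; concentration-response curves classed.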
IL1B secr inh – qHTS for Inhibitors of Inflammasome Signaling: IL-1-beta AlphaLISA Primary Screen. AID 743279, 2014. THP-1 LPS/ATP IL-1B secretion, AlphaLISA, 16 h; stronger effect = lower value. 360,000 tested, 4.7% active. activity change, % at 57.5 µM; in the data active means activity change below about -50%; inconclusive means mostly about -30% to -49%
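Secreted IL-1B measured by AlphaLISA bead assay after 16 h compound exposure of THP-1 cells; compounds (final up to 57.5 uM) added 1 h before LPS (250 ng/mL) and ATP (1.25 mM) stimulation; lower signal means less secretion.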
DT40 TDP1 no CPT – qHTS for Inhibitors of human tyrosyl-DNA phosphodiesterase 1 (TDP1): qHTS in cells in absence of CPT | AID 686978, 2013 | DT40 Tdp1-/- hTDP1 cells, no CPT, ATP luminescence, 48 h | Potency, µM (series often up to 46.2 µM), for the others: at the highest dose activity change, negative = growth inhibition, usual class: inhibitors | 420,000 tested, 15% active; further: potency means the concentration at half of the fitted maximal effect; nearly all actives have a fitted effect of over 55% in size
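Seeded 400 DT40-hTDP1 cells/well (vehicle DMSO, no 20 nM CPT); pinned compounds; ≥48 hr at 37 °C; CellTiter-Glo luminescence as viability measure.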
HT1080-NT tox – qHTS for induction of synthetic lethality in tumor cells producing 2HG: qHTS for the HT-1080-NT fibrosarcoma cell line | 360,000 tested, 1.6% active | HT-1080-NT fibrosarcoma viability, CellTiter-Glo ATP luminescence, 48 h | AID 686970, 2013 | Potency, µM (highest dose often 46.1 µM), inactives show top-dose activity, negative = less viability, hits mostly cytotoxic;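 further: NT is the 2HG producing partner of a matched IDH1 knockdown line; potency means the concentration at half of the fitted maximal effect; 0% = DMSO-treated cells and -100% = media-only wells without cells; nearly all actives have a fitted effect of over 55% in size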
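Viability of the 2HG-overproducing fibrosarcoma line after 48 hours of compound exposure at 37 degrees C was determined by luminescence with CellTiter-Glo, and concentration-effect curves were then fitted and categorized.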
DT40 TDP1 CPT – qHTS for Inhibitors of human tyrosyl-DNA phosphodiesterase 1 (TDP1): qHTS in cells in presence of CPT. 420,000 tested, 12% active. chicken DT40 Tdp1-/-;hTDP1 cells + 20 nM CPT, ATP luminescence, 48 h. Potency, µM (doses to about 46.2 µM), without a hit: at the top dose activity change, negative = growth inhibition, most hits filed as inhibitors; further: potency means the concentration at half of the fitted maximal effect; nearly all actives have a fitted effect of over 55% in size
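Chicken DT40 Tdp1-/- cells complemented with human TDP1, 400 cells/well, exposed to compounds plus 20 nM camptothecin for at least 48 h at 37 C; viability read as ATP content by CellTiter-Glo luminescence.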
An asterisk follows results filed as active; i = inactive; ? = inconclusive; / = no result shown; [ ] = another dose, or the depositor's remark. Most compounds without a hit are left out; they make up all but 19% or so of the library. Unless noted, the call rests on the fitted dose curve; in most records, active means well fitted curve in the direction sought with a large enough effect; inconclusive means small, poorly fitted or top-dose-only effect, or another doubt; inactive means no such curve, though single readings can be large; an effect the other way counts as inactive or inconclusive. Unless noted, on the % scale 0 is the no-effect control and ±100 the full control effect.

SMILES	HT1080 IDH1KD tx	IL1B secr inh	DT40 TDP1 no CPT	HT1080-NT tox	DT40 TDP1 CPT
CCC(C)NC(=O)CSc1nc(-c2cccs2)cc(C(F)(F)F)n1 (centres undefined)	-0.1%	-10.5	?	-3.3%	?
O=c1[nH]c(CN(CCO)CCO)nc2c1C1(CCCCC1)Cc1ccccc1-2	-5.2%	?	-0.1%	-8.2%	?
CCOC(=O)c1c(C)oc2ncnc(N3CCN(c4cccc(Cl)c4)CC3)c12	/	/	16.4µM*	/	?
COc1ccc(/C=N\NC(=O)c2ccccc2Br)cc1COc1ccccc1	?	-13.8	?	?	?
COC(=O)c1ccc(NC(=O)CSc2ccc(-c3sc(-c4ccccc4)nc3C)nn2)cc1	/	/	11.6µM*	/	?
COc1ccc(NC(=O)CSc2nc3ncccc3[nH]2)cc1OC	-1.5%	-6.2	2.5%	1.4%	?
COC(=O)c1cn(C(=O)c2cc(Cl)ccc2Cl)c2ccccc12	-1.2%	22.2	-25.9%	-0.8%	-22.9%
CCOC1=C2CN(S(=O)(=O)c3ccc(C)cc3)[C@H](c3cccc4ccccc34)C[C@H]2[C@H]2C(=O)N(c3ccccc3)C(=O)[C@H]2C1	3.5%	-4.3	7.4%	25.0%	10.0%
CNC(=S)N(CCc1c(C)[nH]c2ccc(C)cc12)Cc1ccc(OC)c(OC)c1	-17.1%	-17.9	?	-12.9%	?
O=C(NCCC1=CCCCC1)C1CCC(CNc2c(N3CCCC3)c(=O)c2=O)CC1 (centres undefined)	7.7%	-27.7	-6.7%	4.1%	-11.1%
O=[N+]([O-])C1C(c2ccccc2)=NOC1c1ccccc1O (centres undefined)	0.3%	16.2	1.8%	0.0%	1.9%
CCNc1ncc2nc(CCc3ccccc3)c(=O)n(Cc3cccc(OC)c3)c2n1	/	/	-11.8%	/	-24.3%
COc1ccc(C(=O)C2CCCN(C(=O)c3cccnc3SC)C2)c(C)c1 (centres undefined)	-22.2%	-70.0*	?	-10.3%	?
CCCCCCCCN1C(=O)[C@H](CC(=O)N2CCN(C(=O)c3ccco3)CC2)C[C@@]2(C(=O)OC)CCCCC=C12	?	-25.3	23.1µM*	?	?
CCn1c(=O)cc(SCC(=O)NCc2ccccc2OC)c2ccccc21	/	/	23.1µM*	/	?
COc1ccc(-c2cnc3c(NC=O)cc(-c4ccoc4)cn23)cc1OC	?	-22.6	2.91µM*	?	5.17µM*
CCN1CCN(c2ccc(S(=O)(=O)N3CCCCC3)cc2NC(=O)Cc2ccc(OC)cc2)CC1	?	-79.8*	?	?	-29.9%
Cc1ccc2cc(C#N)c(N3CCCN(S(=O)(=O)c4ccc(F)cc4)CC3)nc2c1	9.7%[9.24 µM]	-12.9	14.6µM*	8.0%	?
COc1ccc(-c2cn3nc(N4CCCC(C(=O)Nc5ccccc5OC)C4)sc3n2)cc1 (centres undefined)	/	/	16.4µM*	/	14.6µM*
COC(=O)c1ccc(CNC(=O)c2ccc(S(=O)(=O)N3CCCC(C)C3)cc2)cc1 (centres undefined)	8.3%	8.4	-20.3%	-1.3%	?
O=C(NCCc1ccccc1F)C1CC(=O)N(c2ccc3c(c2)OCCO3)C1 (centres undefined)	11.9%	4.9	-2.6%	8.1%	-6.4%
COC(=O)Cn1c2ccc(F)cc2c2nc(C)sc21	2.1%	2.4	-0.1%	2.9%	0.5%
Cc1nn(Cc2ccccc2Cl)c(Cl)c1/C=C/C(=O)OCC(=O)NC(N)=O	-1.6%	-2.8	2.31µM*	2.1%	?
CCOCCn1c(CN2CCN(c3ccc(F)cc3)CC2)nc2c1c(=O)n(C)c(=O)n2C	-13.9%	34.7	18.4µM*	-2.8%	13µM*
COc1cc(/C=C2\SC(=Nc3ccccc3)NC2=O)cc(Cl)c1O	?	31.3	?	-28.3%	?
SMILES	HT1080 IDH1KD tx	IL1B secr inh	DT40 TDP1 no CPT	HT1080-NT tox	DT40 TDP1 CPT
COc1ccc(CNC(=O)c2cc(-c3cccs3)nc3ccccc23)c(OC)c1	/	/	?	/	2.59µM*
CCOC(=O)C1CCCN(C(=O)Cn2ncc3c(C)n(Cc4ccc(Cl)cc4)c(C)c3c2=O)C1 (centres undefined)	/	/	8.2µM*	/	8.2µM*
C/C=C/c1ccc(OCCCCOc2c(OC)cccc2OC)c(OC)c1	-8.3%	11.4	?	-0.6%	?
COc1cc(OC)c(NS(=O)(=O)c2c(C(=O)N3CCC(C)CC3)c(C)n(C)c2C)cc1Cl	/	/	-29.8%	/	-26.8%
O=C(NC(=S)N1CCN(Cc2ccc3c(c2)OCO3)CC1)c1cccc(Br)c1	-18.6%	-6.1	14.6µM*	-0.2%	16.4µM*
COc1ccc(/C=C2\SC(=S)N(CCC(=O)Nc3ccc(O)cc3)C2=O)cc1	-0.1%	16.2	-4.3%	?	-1.1%
O=C(NCc1cccc(F)c1)c1ccccc1NC(=O)c1nsc2ccccc12	/	/	23.1µM*	/	?
O=C(CN1CCCCC1)N1CCCc2c1c(=O)oc1ccc(OCc3ccccc3)cc21	?	-19.2	?	-12.6%	?
Cc1cc(C)nc(N2CCCC(C(=O)NCc3ccccc3F)C2)n1 (centres undefined)	5.9%	5.7	3.1%	10.9%	0.4%
Cc1cc(N2CCOCC2)nc2ccc(NC(=S)NCCN(C)C)cc12	0.0%	-8.8	-1.2%	-19.2%	-1.2%
COc1ccc(-n2c(/C=C/c3ccccc3F)nc3cc(OC)c(OC)cc3c2=O)cc1Cl	/	/	18.4µM*	/	14.6µM*
Cc1ccccc1NS(=O)(=O)c1ccc(Br)s1	/	/	-2.6%	/	-9.5%
Cc1cc(N(C)C)cc(C)c1/C=C/c1ccnc2ccccc12	/	/	11.2µM*	/	14.1µM*

Screening data (PubChem)
